According to the supplement of paper PMC4466140:

Assays:
Assay in all cases: SPOT peptide array binding signal intensity (averaged, normalized) (arbitrary units (background-subtracted, floor 0; scale differs between SH3 domains)); higher = stronger binding of the SH3 domain to the peptide
AgAbp1 = target: AgAbp1
In short: (§1)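 Binding signal refers to normalized, background-subtracted spot intensity averaged over replicates, expressed in arbitrary units that differ between domains. GST-fused SH3 domains from four yeast species were incubated at 10 μg/ml overnight at 4°C on cellulose membranes of synthetic 15-mer peptides with cysteines replaced by serines. Bound protein was detected with anti-GST antibody, an HRP anti-mouse secondary and luminol, and quantified with Genespotter.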

AgBbc1 = target: AgBbc1
In short: as §1

AgBem1-D1 = target: AgBem1-D1
In short: as §1

AgBzz1-D1 = target: AgBzz1-D1
In short: as §1

AgBzz1-D2 = target: AgBzz1-D2
In short: as §1

AgCyk3 = target: AgCyk3
In short: as §1

AgFus1 = target: AgFus1
In short: as §1

AgHof1 = target: AgHof1
In short: as §1

AgHse1 = target: AgHse1
In short: as §1

AgLsb1 = target: AgLsb1
In short: as §1

AgLsb4 = target: AgLsb4
In short: as §1

AgMyo5 = target: AgMyo5
In short: as §1

AgNbp2 = target: AgNbp2
In short: as §1

AgRvs167 = target: AgRvs167
In short: as §1

AgSho1 = target: AgSho1
In short: as §1

AgSla1-D1-D2 = target: AgSla1-D1-D2
In short: as §1

AgSla1-D3 = target: AgSla1-D3
In short: as §1

CaAbp1-D1 = target: CaAbp1-D1
In short: as §1

CaAbp1-D2 = target: CaAbp1-D2
In short: as §1

CaBbc1 = target: CaBbc1
In short: as §1

CaBem1-D1 = target: CaBem1-D1
In short: as §1

CaBzz1-D1 = target: CaBzz1-D1
In short: as §1

CaBzz1-D2 = target: CaBzz1-D2
In short: as §1

CaCyk3 = target: CaCyk3
In short: as §1

CaFus1 = target: CaFus1
In short: as §1

CaHof1 = target: CaHof1
In short: as §1

CaHse1 = target: CaHse1
In short: as §1

CaLsb1 = target: CaLsb1
In short: as §1

CaLsb4 = target: CaLsb4
In short: as §1

CaMyo5 = target: CaMyo5
In short: as §1

CaNbp2 = target: CaNbp2
In short: as §1

CaRvs167 = target: CaRvs167
In short: as §1

CaRvs167-3 = target: CaRvs167-3
In short: as §1

CaSho1 = target: CaSho1
In short: as §1

CaSla1-D1-D2 = target: CaSla1-D1-D2
In short: as §1

CaSla1-D3 = target: CaSla1-D3
In short: as §1

ScAbp1 = target: ScAbp1
In short: as §1

ScBbc1 = target: ScBbc1
In short: as §1

ScBem1-D1 = target: ScBem1-D1
In short: as §1

ScBzz1-D1 = target: ScBzz1-D1
In short: as §1

ScBzz1-D2 = target: ScBzz1-D2
In short: as §1

ScCyk3 = target: ScCyk3
In short: as §1

ScFus1 = target: ScFus1
In short: as §1

ScHof1 = target: ScHof1
In short: as §1

ScHse1 = target: ScHse1
In short: as §1

ScLsb1 = target: ScLsb1
In short: as §1

ScLsb2 = target: ScLsb2
In short: as §1

ScLsb3 = target: ScLsb3
In short: as §1

ScLsb4 = target: ScLsb4
In short: as §1

ScMyo3 = target: ScMyo3
In short: as §1

ScMyo5 = target: ScMyo5
In short: as §1

ScNbp2 = target: ScNbp2
In short: as §1

ScPex13 = target: ScPex13
In short: as §1

ScRvs167 = target: ScRvs167
In short: as §1

ScSho1 = target: ScSho1
In short: as §1

ScSla1-D1-D2 = target: ScSla1-D1-D2
In short: as §1

ScSla1-D3 = target: ScSla1-D3
In short: as §1

SpAbp1-D1 = target: SpAbp1-D1
In short: as §1

SpBbc1 = target: SpBbc1
In short: as §1

SpBzz1-D1 = target: SpBzz1-D1
In short: as §1

SpBzz1-D2 = target: SpBzz1-D2
In short: as §1

SpCyk3 = target: SpCyk3
In short: as §1

SpHof1 = target: SpHof1
In short: as §1

SpHof1-2 = target: SpHof1-2
In short: as §1

SpHof1-3 = target: SpHof1-3
In short: as §1

SpHse1 = target: SpHse1
In short: as §1

SpLsb1 = target: SpLsb1
In short: as §1

SpLsb4 = target: SpLsb4
In short: as §1

SpMyo1 = target: SpMyo1
In short: as §1

SpNbp2 = target: SpNbp2
In short: as §1

SpPex13 = target: SpPex13
In short: as §1

SpRvs167 = target: SpRvs167
In short: as §1

SpSla1-D1-D2 = target: SpSla1-D1-D2
In short: as §1

SpSla1-D3 = target: SpSla1-D3
In short: as §1

B1: unnamed (peptide)
chain: NLDRSKISLPDFDDE
Question: Which “SPOT peptide array binding signal intensity” value (AgAbp1) does the source give for B1 here?
Answer: The value was 4.5.

Question: And the “SPOT peptide array binding signal intensity” value (AgBbc1)?
Answer: Its value is 0.75.

Question: What about the “SPOT peptide array binding signal intensity” value (AgBem1-D1) of the same binder?
Answer: Its value is 5.5.

Question: What about the “SPOT peptide array binding signal intensity” value (AgBzz1-D1) of the same binder?
Answer: The value was 26.

Question: And the “SPOT peptide array binding signal intensity” value (AgBzz1-D2)?
Answer: The value was 14.

Question: What about the “SPOT peptide array binding signal intensity” value (AgCyk3) of the same binder?
Answer: Its value is ≤ 0.

Question: What about the “SPOT peptide array binding signal intensity” value (AgFus1) of the same binder?
Answer: Its value is 42.

Question: And the “SPOT peptide array binding signal intensity” value (AgHof1)?
Answer: The value was 11.5.

Question: And the “SPOT peptide array binding signal intensity” value (AgHse1)?
Answer: The value was 716.

Question: And the “SPOT peptide array binding signal intensity” value (AgLsb1)?
Answer: The value was ≤ 0.

Question: And the “SPOT peptide array binding signal intensity” value (AgLsb4)?
Answer: Its value is 18.

Question: And the “SPOT peptide array binding signal intensity” value (AgMyo5)?
Answer: The value was ≤ 0.

Question: What about the “SPOT peptide array binding signal intensity” value (AgNbp2) of the same binder?
Answer: The value was 4.

Question: What about the “SPOT peptide array binding signal intensity” value (AgRvs167) of the same binder?
Answer: Its value is 7.

Question: What about the “SPOT peptide array binding signal intensity” value (AgSho1) of the same binder?
Answer: Its value is 11.5.

Question: What about the “SPOT peptide array binding signal intensity” value (AgSla1-D1-D2) of the same binder?
Answer: The value was ≤ 0.

Question: And the “SPOT peptide array binding signal intensity” value (AgSla1-D3)?
Answer: The value was ≤ 0.

Question: And the “SPOT peptide array binding signal intensity” value (CaAbp1-D1)?
Answer: The value was 33.5.

Question: And the “SPOT peptide array binding signal intensity” value (CaAbp1-D2)?
Answer: Its value is 26.

Question: What about the “SPOT peptide array binding signal intensity” value (CaBbc1) of the same binder?
Answer: The value was 8.

Question: And the “SPOT peptide array binding signal intensity” value (CaBem1-D1)?
Answer: Its value is 4.

Question: And the “SPOT peptide array binding signal intensity” value (CaBzz1-D1)?
Answer: Its value is 31.

Question: What about the “SPOT peptide array binding signal intensity” value (CaBzz1-D2) of the same binder?
Answer: Its value is 2.5.

Question: And the “SPOT peptide array binding signal intensity” value (CaCyk3)?
Answer: Its value is ≤ 0.

Question: And the “SPOT peptide array binding signal intensity” value (CaFus1)?
Answer: Its value is 283.

Question: What about the “SPOT peptide array binding signal intensity” value (CaHof1) of the same binder?
Answer: The value was 1.5.

Question: And the “SPOT peptide array binding signal intensity” value (CaHse1)?
Answer: The value was 21.

Question: And the “SPOT peptide array binding signal intensity” value (CaLsb1)?
Answer: The value was ≤ 0.

Question: And the “SPOT peptide array binding signal intensity” value (CaLsb4)?
Answer: The value was ≤ 0.

Question: What about the “SPOT peptide array binding signal intensity” value (CaMyo5) of the same binder?
Answer: Its value is 6.25.

Question: And the “SPOT peptide array binding signal intensity” value (CaNbp2)?
Answer: Its value is 193.

Question: What about the “SPOT peptide array binding signal intensity” value (CaRvs167) of the same binder?
Answer: Its value is 1.33.

Question: What about the “SPOT peptide array binding signal intensity” value (CaRvs167-3) of the same binder?
Answer: Its value is 1.25.

Question: What about the “SPOT peptide array binding signal intensity” value (CaSho1) of the same binder?
Answer: The value was 74.5.

Question: And the “SPOT peptide array binding signal intensity” value (CaSla1-D1-D2)?
Answer: Its value is ≤ 0.

Question: And the “SPOT peptide array binding signal intensity” value (CaSla1-D3)?
Answer: The value was ≤ 0.

Question: What about the “SPOT peptide array binding signal intensity” value (ScAbp1) of the same binder?
Answer: Its value is 11.

Question: And the “SPOT peptide array binding signal intensity” value (ScBbc1)?
Answer: The value was 1.5.

Question: And the “SPOT peptide array binding signal intensity” value (ScBem1-D1)?
Answer: The value was 1.

Question: What about the “SPOT peptide array binding signal intensity” value (ScBzz1-D1) of the same binder?
Answer: The value was 39.5.

Question: What about the “SPOT peptide array binding signal intensity” value (ScBzz1-D2) of the same binder?
Answer: The value was 18.

Question: What about the “SPOT peptide array binding signal intensity” value (ScCyk3) of the same binder?
Answer: Its value is 16.

Question: What about the “SPOT peptide array binding signal intensity” value (ScFus1) of the same binder?
Answer: The value was 34.

Question: What about the “SPOT peptide array binding signal intensity” value (ScHof1) of the same binder?
Answer: The value was 2.

Question: And the “SPOT peptide array binding signal intensity” value (ScHse1)?
Answer: Its value is 1260.

Question: What about the “SPOT peptide array binding signal intensity” value (ScLsb1) of the same binder?
Answer: The value was ≤ 0.

Question: What about the “SPOT peptide array binding signal intensity” value (ScLsb2) of the same binder?
Answer: Its value is ≤ 0.

Question: What about the “SPOT peptide array binding signal intensity” value (ScLsb3) of the same binder?
Answer: The value was ≤ 0.

Question: And the “SPOT peptide array binding signal intensity” value (ScLsb4)?
Answer: The value was 3.

Question: And the “SPOT peptide array binding signal intensity” value (ScMyo3)?
Answer: The value was 3.5.

Question: And the “SPOT peptide array binding signal intensity” value (ScMyo5)?
Answer: Its value is 4.

Question: And the “SPOT peptide array binding signal intensity” value (ScNbp2)?
Answer: Its value is 28.

Question: And the “SPOT peptide array binding signal intensity” value (ScPex13)?
Answer: The value was ≤ 0.

Question: And the “SPOT peptide array binding signal intensity” value (ScRvs167)?
Answer: Its value is 0.167.

Question: And the “SPOT peptide array binding signal intensity” value (ScSho1)?
Answer: The value was 87.5.

Question: What about the “SPOT peptide array binding signal intensity” value (ScSla1-D1-D2) of the same binder?
Answer: Its value is ≤ 0.

Question: And the “SPOT peptide array binding signal intensity” value (ScSla1-D3)?
Answer: Its value is 1.

Question: What about the “SPOT peptide array binding signal intensity” value (SpAbp1-D1) of the same binder?
Answer: The value was 11.

Question: And the “SPOT peptide array binding signal intensity” value (SpBbc1)?
Answer: The value was ≤ 0.

Question: And the “SPOT peptide array binding signal intensity” value (SpBzz1-D1)?
Answer: The value was 14.5.

Question: What about the “SPOT peptide array binding signal intensity” value (SpBzz1-D2) of the same binder?
Answer: Its value is ≤ 0.

Question: And the “SPOT peptide array binding signal intensity” value (SpCyk3)?
Answer: The value was ≤ 0.

Question: And the “SPOT peptide array binding signal intensity” value (SpHof1)?
Answer: The value was 11.5.

Question: What about the “SPOT peptide array binding signal intensity” value (SpHof1-2) of the same binder?
Answer: Its value is 4.

Question: What about the “SPOT peptide array binding signal intensity” value (SpHof1-3) of the same binder?
Answer: Its value is 70.

Question: And the “SPOT peptide array binding signal intensity” value (SpHse1)?
Answer: The value was 983.

Question: What about the “SPOT peptide array binding signal intensity” value (SpLsb1) of the same binder?
Answer: Its value is ≤ 0.

Question: And the “SPOT peptide array binding signal intensity” value (SpLsb4)?
Answer: Its value is ≤ 0.

Question: And the “SPOT peptide array binding signal intensity” value (SpMyo1)?
Answer: Its value is 9.

Question: And the “SPOT peptide array binding signal intensity” value (SpNbp2)?
Answer: The value was 16.

Question: What about the “SPOT peptide array binding signal intensity” value (SpPex13) of the same binder?
Answer: Its value is ≤ 0.

Question: What about the “SPOT peptide array binding signal intensity” value (SpRvs167) of the same binder?
Answer: Its value is 0.5.

Question: What about the “SPOT peptide array binding signal intensity” value (SpSla1-D1-D2) of the same binder?
Answer: Its value is ≤ 0.

Question: And the “SPOT peptide array binding signal intensity” value (SpSla1-D3)?
Answer: The value was ≤ 0.
